Measurements as given in the supplement of paper PMC11732987, “Enantioselective OTUD7B fragment discovery through chemoproteomics screening and high-throughput optimisation” (Communications Chemistry, 2025).

Tests used:
Experiment in all cases: log2 ratio of Biotin-Ahx-Ub-VS probe labelling (fragment/DMSO); higher = less target engagement (more negative = stronger competition), active = hit call of the paper (q ≤ 0.05, log2 ratio ≤ -1)
Settings in all cases: compound concentration: 200 uM; treatment time: 3 h
USP34 = USP34 (UniProt Q70CQ2)
USP34, sequence (Q70CQ2 whole entry, the tested form may be a part): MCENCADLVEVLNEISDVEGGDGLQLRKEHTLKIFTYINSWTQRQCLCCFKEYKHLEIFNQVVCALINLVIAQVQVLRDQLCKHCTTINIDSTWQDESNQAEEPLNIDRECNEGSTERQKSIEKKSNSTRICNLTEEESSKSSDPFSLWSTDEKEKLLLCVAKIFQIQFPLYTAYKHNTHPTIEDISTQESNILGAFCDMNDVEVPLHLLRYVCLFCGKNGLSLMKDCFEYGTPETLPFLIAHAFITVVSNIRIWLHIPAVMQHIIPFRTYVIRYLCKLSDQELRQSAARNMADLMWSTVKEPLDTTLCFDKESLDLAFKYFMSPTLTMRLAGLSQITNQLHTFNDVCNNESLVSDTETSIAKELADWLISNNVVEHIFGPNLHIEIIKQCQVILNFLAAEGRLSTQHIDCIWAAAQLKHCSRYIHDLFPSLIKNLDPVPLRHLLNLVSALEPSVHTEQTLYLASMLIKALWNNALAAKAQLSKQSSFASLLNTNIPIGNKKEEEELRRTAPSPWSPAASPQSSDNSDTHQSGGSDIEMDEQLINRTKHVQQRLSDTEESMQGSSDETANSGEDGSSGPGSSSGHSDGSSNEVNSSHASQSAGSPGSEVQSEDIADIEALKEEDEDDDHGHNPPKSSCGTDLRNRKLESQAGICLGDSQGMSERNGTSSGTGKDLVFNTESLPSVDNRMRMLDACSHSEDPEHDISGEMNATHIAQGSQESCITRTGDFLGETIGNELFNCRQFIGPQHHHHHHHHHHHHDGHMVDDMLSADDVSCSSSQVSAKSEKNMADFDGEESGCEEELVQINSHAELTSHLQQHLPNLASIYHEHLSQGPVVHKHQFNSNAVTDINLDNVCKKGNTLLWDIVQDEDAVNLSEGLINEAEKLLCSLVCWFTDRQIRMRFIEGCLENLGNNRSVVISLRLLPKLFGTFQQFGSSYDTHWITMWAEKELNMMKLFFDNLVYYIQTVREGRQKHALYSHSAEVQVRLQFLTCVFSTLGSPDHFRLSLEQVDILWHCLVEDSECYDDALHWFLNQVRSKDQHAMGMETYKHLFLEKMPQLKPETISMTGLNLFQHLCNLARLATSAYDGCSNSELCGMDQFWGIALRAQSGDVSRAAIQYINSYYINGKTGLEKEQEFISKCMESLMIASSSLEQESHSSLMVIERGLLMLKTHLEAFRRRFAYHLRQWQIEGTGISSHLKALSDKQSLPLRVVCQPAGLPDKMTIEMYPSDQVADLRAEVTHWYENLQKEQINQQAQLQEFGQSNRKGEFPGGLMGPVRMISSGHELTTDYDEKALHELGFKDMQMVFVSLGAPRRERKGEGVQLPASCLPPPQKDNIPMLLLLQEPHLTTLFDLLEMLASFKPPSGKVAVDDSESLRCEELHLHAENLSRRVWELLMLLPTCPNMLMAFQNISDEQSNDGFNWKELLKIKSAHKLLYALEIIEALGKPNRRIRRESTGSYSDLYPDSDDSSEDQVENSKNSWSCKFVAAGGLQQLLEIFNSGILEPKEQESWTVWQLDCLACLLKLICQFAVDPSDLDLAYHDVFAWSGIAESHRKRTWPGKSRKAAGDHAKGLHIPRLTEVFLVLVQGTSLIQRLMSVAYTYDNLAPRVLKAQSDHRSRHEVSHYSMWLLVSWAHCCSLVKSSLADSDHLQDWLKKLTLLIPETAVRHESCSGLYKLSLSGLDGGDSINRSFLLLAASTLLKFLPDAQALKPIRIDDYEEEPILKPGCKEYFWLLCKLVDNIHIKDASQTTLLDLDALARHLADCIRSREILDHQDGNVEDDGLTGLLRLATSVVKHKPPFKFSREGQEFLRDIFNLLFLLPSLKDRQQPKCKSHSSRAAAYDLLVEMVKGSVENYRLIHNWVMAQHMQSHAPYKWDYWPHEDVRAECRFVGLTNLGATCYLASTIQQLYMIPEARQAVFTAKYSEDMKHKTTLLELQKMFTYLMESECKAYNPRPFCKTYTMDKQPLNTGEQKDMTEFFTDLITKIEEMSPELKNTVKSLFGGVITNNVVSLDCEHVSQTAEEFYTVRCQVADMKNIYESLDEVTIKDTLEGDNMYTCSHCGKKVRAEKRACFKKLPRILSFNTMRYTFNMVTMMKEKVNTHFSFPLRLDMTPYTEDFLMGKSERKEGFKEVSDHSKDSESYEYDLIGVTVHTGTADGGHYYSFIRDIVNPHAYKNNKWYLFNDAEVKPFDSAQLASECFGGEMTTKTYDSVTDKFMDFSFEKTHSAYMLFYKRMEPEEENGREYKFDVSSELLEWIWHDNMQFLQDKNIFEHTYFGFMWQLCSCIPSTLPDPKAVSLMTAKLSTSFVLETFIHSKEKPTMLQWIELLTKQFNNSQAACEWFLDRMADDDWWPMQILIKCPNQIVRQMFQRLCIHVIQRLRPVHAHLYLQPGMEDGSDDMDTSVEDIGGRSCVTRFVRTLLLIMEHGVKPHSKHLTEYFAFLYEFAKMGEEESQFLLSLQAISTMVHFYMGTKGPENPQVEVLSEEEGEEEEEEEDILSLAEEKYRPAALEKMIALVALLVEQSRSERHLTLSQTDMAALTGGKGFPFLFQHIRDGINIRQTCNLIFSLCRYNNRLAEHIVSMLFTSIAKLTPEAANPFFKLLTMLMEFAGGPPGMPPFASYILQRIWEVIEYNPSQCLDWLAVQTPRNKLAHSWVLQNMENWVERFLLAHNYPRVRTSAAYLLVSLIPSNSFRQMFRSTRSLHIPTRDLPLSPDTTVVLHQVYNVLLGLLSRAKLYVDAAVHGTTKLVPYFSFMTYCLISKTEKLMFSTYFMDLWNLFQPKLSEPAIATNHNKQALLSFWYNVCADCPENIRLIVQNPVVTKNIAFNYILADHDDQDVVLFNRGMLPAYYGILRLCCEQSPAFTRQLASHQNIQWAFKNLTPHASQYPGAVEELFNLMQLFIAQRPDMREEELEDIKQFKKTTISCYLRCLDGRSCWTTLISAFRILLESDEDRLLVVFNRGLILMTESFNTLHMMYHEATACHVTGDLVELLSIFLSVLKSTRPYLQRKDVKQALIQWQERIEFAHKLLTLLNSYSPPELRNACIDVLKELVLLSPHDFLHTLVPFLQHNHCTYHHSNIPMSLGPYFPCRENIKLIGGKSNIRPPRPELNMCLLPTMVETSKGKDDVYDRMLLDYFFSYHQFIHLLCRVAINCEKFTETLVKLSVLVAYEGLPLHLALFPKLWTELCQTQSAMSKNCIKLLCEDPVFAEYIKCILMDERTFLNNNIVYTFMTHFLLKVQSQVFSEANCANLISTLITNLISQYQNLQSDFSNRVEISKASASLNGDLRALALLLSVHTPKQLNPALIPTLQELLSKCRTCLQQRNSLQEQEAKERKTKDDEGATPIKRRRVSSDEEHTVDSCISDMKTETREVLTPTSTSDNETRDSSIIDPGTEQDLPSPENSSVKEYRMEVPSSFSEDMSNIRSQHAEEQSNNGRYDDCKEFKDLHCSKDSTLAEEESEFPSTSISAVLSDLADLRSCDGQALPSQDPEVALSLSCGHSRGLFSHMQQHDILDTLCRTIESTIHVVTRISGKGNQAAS
How it was run: (§1)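 The table lists average log2 ratios of fragment over vehicle, from an unpaired t-test on global-median-normalised Spectronaut label-free quantities. Proteins with ≥2 unique peptides were used. Samples were HEK293T lysate (495 µg) treated in triplicate with fragment at 200 µM or vehicle for 3 h, then with Biotin-Ahx-Ub-VS (0.5 µM final) for 1 h, with labelled DUBs NeutrAvidin-enriched and run by diaPASEF LC-MS/MS.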

USP36 = biological target: T1, USP36 (UniProt Q9P275)
T1 sequence (whole entry): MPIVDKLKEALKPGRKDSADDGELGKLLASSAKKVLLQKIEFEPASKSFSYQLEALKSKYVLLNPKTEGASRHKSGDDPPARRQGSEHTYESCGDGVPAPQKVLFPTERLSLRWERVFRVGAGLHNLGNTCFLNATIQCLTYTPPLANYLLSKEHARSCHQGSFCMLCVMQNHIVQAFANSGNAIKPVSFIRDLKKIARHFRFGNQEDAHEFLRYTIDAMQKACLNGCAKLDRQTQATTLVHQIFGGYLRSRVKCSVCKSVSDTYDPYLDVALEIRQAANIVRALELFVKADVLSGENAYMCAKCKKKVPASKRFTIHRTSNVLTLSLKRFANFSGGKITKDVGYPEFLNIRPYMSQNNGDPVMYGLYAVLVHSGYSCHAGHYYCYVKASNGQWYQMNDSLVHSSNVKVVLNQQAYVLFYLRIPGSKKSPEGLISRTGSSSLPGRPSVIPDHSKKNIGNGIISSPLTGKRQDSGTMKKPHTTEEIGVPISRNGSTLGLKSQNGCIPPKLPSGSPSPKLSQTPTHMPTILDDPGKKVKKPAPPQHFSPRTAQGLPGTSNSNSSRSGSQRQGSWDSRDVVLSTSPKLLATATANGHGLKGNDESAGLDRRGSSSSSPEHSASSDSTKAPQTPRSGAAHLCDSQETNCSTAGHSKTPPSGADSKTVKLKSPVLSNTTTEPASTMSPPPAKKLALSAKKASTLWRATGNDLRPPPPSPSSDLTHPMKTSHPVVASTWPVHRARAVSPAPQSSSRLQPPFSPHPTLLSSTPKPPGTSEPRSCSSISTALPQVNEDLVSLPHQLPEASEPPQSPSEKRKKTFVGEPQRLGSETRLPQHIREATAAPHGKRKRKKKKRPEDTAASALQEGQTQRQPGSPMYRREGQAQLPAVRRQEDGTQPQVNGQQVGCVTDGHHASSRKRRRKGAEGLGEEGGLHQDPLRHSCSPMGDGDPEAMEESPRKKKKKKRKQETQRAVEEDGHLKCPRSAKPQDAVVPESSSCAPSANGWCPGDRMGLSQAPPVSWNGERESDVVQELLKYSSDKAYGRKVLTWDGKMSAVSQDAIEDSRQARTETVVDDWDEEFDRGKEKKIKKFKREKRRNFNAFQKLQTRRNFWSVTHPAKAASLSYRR
How it was run: as §1

USP38 = biological target: T2, USP38 (UniProt Q8NB14)
T2 sequence (whole entry): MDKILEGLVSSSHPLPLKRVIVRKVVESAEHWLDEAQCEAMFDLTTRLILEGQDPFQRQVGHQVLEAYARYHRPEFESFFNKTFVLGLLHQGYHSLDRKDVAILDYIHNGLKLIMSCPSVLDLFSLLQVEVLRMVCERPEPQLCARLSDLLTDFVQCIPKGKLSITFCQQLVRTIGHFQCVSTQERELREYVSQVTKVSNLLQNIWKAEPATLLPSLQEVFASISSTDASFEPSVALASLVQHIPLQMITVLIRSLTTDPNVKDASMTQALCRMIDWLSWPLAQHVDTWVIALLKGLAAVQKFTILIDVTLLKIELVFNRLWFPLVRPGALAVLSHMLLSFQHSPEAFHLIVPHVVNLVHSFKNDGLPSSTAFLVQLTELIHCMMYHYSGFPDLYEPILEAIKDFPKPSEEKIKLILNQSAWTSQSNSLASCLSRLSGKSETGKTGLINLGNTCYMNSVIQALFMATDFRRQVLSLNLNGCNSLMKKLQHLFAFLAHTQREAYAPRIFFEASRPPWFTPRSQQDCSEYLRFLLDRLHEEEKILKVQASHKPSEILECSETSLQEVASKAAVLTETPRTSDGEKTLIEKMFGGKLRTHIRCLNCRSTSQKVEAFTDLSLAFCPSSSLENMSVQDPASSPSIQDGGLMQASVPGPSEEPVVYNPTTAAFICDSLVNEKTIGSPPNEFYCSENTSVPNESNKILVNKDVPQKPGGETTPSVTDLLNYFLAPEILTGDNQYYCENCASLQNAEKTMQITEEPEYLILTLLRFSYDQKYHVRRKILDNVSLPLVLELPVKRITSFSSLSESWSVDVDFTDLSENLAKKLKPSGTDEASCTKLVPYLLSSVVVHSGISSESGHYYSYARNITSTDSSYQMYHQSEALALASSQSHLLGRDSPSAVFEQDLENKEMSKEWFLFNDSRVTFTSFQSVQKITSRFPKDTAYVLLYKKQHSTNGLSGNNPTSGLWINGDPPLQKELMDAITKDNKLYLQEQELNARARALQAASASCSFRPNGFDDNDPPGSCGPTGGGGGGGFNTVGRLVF
How it was run: as §1

USP39 = biological target: T3, USP39 (UniProt Q53GS9)
T3 sequence (whole entry): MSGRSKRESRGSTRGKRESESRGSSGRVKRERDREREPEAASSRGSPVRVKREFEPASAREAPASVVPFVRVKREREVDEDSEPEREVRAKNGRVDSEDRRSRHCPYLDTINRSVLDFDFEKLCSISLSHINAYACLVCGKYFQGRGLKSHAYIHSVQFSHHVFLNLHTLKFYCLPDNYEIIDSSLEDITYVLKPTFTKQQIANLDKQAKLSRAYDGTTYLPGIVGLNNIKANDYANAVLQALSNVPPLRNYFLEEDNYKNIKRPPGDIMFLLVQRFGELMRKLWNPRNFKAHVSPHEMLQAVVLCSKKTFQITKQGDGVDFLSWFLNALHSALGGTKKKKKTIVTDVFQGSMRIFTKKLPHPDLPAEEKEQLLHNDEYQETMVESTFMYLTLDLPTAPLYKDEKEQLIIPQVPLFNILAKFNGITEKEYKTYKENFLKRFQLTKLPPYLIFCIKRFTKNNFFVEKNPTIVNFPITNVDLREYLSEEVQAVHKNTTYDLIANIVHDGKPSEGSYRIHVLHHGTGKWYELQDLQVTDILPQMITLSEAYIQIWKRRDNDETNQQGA
How it was run: as §1

USP4 = biological target: T4, USP4 (UniProt Q13107)
T4 sequence (whole entry): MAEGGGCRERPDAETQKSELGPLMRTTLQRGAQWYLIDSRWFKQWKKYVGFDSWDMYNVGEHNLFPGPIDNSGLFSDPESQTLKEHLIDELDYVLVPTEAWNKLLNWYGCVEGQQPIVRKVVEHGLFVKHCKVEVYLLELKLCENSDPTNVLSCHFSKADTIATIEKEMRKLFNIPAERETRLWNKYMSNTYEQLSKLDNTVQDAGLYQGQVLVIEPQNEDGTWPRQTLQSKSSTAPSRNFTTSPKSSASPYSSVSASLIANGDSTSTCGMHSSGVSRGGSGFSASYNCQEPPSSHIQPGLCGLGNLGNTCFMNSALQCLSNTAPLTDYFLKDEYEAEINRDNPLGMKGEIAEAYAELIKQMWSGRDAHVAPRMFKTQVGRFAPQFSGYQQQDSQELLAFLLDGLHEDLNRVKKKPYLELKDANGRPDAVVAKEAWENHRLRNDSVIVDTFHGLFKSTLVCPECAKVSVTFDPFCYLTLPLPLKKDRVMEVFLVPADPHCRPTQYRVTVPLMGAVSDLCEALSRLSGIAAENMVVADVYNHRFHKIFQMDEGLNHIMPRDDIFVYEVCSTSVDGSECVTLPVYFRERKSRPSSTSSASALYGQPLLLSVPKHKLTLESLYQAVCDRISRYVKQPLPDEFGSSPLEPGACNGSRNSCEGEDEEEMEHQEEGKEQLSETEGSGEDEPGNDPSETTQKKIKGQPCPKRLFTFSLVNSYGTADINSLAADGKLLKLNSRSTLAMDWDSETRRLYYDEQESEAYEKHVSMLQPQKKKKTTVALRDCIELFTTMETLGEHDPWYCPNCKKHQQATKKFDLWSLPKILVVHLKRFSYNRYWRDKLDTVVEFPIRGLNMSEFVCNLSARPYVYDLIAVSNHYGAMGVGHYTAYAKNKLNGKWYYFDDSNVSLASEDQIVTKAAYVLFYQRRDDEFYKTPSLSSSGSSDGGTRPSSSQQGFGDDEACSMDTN
How it was run: as §1

Measured: log2 ratio of Biotin-Ahx-Ub-VS probe labelling

CCc1c[nH]c(CNC(=O)CCl)n1.Cl
inactive: USP34 -0.213 | USP36 -0.245 | USP38 -0.15 | USP39 0.178 | USP4 -0.159
